{
  "source": "PubChem BioAssay (Tox21)",
  "note": "Records with an inconclusive call do not appear. Active and inactive are the calls of the source. Calls follow the shape of the dose curve; as a rule, active = well fitted cell-killing curve with a large enough effect in the repeat runs; inconclusive = weak or mixed curves, or effect the other way; inactive = flat fitted curve, though single readings scatter.",
  "data": [
    {"assay": "qHTS assay to identify small molecule antagonists of the retinoid acid receptor (RAR) signaling pathway - cell viability counter screen (AID 1159551); also: nearly all actives have a fitted effect of over 35% in size", "conditions": "C3RL4 cells viability, ATP luminescence (CellTiter-Glo), 6 h; series mostly up to 92.4 µM", "text": "U.S. Tox21 Program National Center for Advancing Translational Sciences [NCATS] NIH Chemical Genomics Center [NCGC] U.S. Environmental Protection Agency [EPA] National Institutes of Environmental Health Sciences [NIEHS] National Toxicology Program [NTP] U.S. Food and Drug Administration [FDA] Tox21 Assay Overview: All-trans Retinoic acid (atRA) is the potent natural metabolite of retinol and plays an important role in normal embryonic development and maintenance of cellular phenotype in adult animals. atRA is the activating ligand for the retinoic acid receptors (RARs) which form heterodimers with retinoid X receptors (RXRs) on the retinoic acid response element (RARE). Through activation of the RAR/RXRs nuclear receptors, atRA regulates the transcription of a large number of protein-coding genes and regulatory RNAs. Intracellular levels of atRA are controlled by the retinol signaling pathway (RSP) that regulates the biosynthesis and catabolism of atRA to maintain physiological levels. Chemicals that interfere with the RSP can cause abnormal intracellular levels of atRA and therefore are potential developmental toxicants. To assess compounds for the potential adverse effect on embryonic development through interfering with retinol signaling, a cell-based RARE luciferase reporter gene assay was used. C3RL4 cell line (OARSA/CFSAN/FDA, Laurel, MD) was used to screen Tox21 10K compound library for identifying inhibitors of the RSP. Also cytotoxicity was assessed by determining the viability of cells based on the quantitation of ATP.\nTox21 Assay Protocol Summary: C3RL4 cells were seeded at 1,000/well in 4 uL of assay medium into white solid 1,536-well tissue culture plates (Greiner Bio-One North America Inc. Monroe, NC) using a Multidrop Combi (Thermo Scientific, Waltham, MA) dispenser. After incubation at 37 C and 5% CO2 for an overnight, 23 nL of compounds dissolved in DMSO, positive control or DMSO only were transferred by a Pintool station (Kalypsys, San Diego, CA). One ul of 1 uM (final concentration) of Retinol was added right after the compound addition by using a Flying Reagent Dispenser (FRD) (Aurora Discovery, San Diego, CA). After 6 hr incubation at 37 C and 5% CO2, 5 uL of CellTiter-Glo reagent (Promega Corporation, Madison, WI) was added to each assay plate using an FRD. Luminescence was quantified on a ViewLux plate reader (PerkinElmer, Waltham, MA) after 30 min incubation at room temperature.", "values": [
      {"smiles": "C=CC[N+](C)(C)CC=C", "outcome": "inactive"},
      {"smiles": "OCc1cccc(Oc2ccccc2)c1", "outcome": "inactive"},
      {"smiles": "CC(C)=CCl", "outcome": "inactive"},
      {"smiles": "COc1ccc(C)cc1N", "outcome": "inactive"},
      {"smiles": "CC(C)CCCCCCCOC(=O)CCCCC(=O)OCCCCCCCC(C)C", "outcome": "inactive"},
      {"smiles": "O=C1CCCC1", "outcome": "inactive"},
      {"smiles": "O=C(OCC1CCC2OC2C1)C1CCC2OC2C1", "note": "(stereo not given)", "outcome": "inactive"},
      {"smiles": "CC(C)OC(=O)COc1ccc(Cl)cc1Cl", "outcome": "inactive"},
      {"smiles": "CCCCCCC=O", "outcome": "inactive"},
      {"smiles": "CC(C)(C)c1cc(Cc2cc(C(C)(C)C)c(O)c(C(C)(C)C)c2)cc(C(C)(C)C)c1O", "outcome": "inactive"},
      {"smiles": "C=C(C)CNCC", "outcome": "inactive"},
      {"smiles": "C=CCCCCCCCCC(=O)O", "outcome": "inactive"},
      {"smiles": "CCO[Si](CCCN)(OCC)OCC", "outcome": "inactive"},
      {"smiles": "C=C(C)C(=O)OCC(C)C", "outcome": "inactive"},
      {"smiles": "O=[N+]([O-])c1ccc2nc[nH]c2c1", "outcome": "inactive"},
      {"smiles": "O=C(O)c1ccc(C(=O)O)c(C(=O)O)c1", "outcome": "inactive"},
      {"smiles": "CSc1ccc(Cl)cc1", "outcome": "inactive"},
      {"smiles": "COc1ccccc1OCC(O)CO", "note": "(stereo not given)", "outcome": "inactive"},
      {"smiles": "Cc1ccc(S(=O)(=O)N=C=O)cc1", "outcome": "inactive"},
      {"smiles": "CC(C)c1cccc(C(C)C)c1", "outcome": "inactive"},
      {"smiles": "COc1cc(OC)c(C(=O)CCCN2CCCC2)c(OC)c1", "outcome": "inactive"},
      {"smiles": "Clc1ccccn1", "outcome": "inactive"},
      {"smiles": "CC(=O)OC1CC(C)OC(C)O1", "note": "(stereo not given)", "outcome": "inactive"},
      {"smiles": "CCOCC(=O)O", "outcome": "inactive"},
      {"smiles": "C=Cc1ccc(C)cc1", "outcome": "inactive"},
      {"smiles": "CC(C)(C#N)c1cc(Cn2cncn2)cc(C(C)(C)C#N)c1", "outcome": "inactive"},
      {"smiles": "N#Cc1ccccc1", "outcome": "inactive"},
      {"smiles": "CCCCCCCCCCCCCCCCO", "outcome": "inactive"},
      {"smiles": "COc1ccc([N+](=O)[O-])cc1N", "outcome": "inactive"},
      {"smiles": "C[C@]12CC[C@@H]3c4ccc(O)cc4CC[C@H]3[C@@H]1C[C@@H](O)[C@@H]2O", "outcome": "inactive"},
      {"smiles": "CCNC(=S)NCC", "outcome": "inactive"},
      {"smiles": "C[C@]12CCC(=O)C=C1CC[C@@H]1[C@@H]2[C@@H](O)C[C@@]2(C)[C@H]1CC[C@]2(O)C(=O)CO", "outcome": "inactive"},
      {"smiles": "CCCCOC(=O)c1ccc(N)cc1", "outcome": "inactive"},
      {"smiles": "CNC(=S)N(C)C", "outcome": "inactive"},
      {"smiles": "CCCCC(C=O)CC", "note": "(stereo not given)", "outcome": "inactive"},
      {"smiles": "COCCCN", "outcome": "inactive"},
      {"smiles": "CC1(C)CC(N)CC(C)(CN)C1", "note": "(stereo not given)", "outcome": "inactive"},
      {"smiles": "C=CC(=O)OCCC(=O)O", "outcome": "inactive"},
      {"smiles": "O=C1C(c2[nH]c3ccccc3c2O)=Nc2ccccc21", "outcome": "inactive"},
      {"smiles": "CCOC(=O)n1ccn(C)c1=S", "outcome": "inactive"}
    ]}
  ]
}
